Only some compounds are listed: those with a hit (about 3.1% of all), similar ones and a draw of the others.
Beta apoptosis: inhibitors of cytokine-induced beta cell apoptosis, primary screen, luminescence; 0.8% of 300,000 active; protection from apoptosis, % (no concentration beside the values); INS-1E cytokine-induced death, ATP luminescence, 48 h; percent of positive-control rescue, neutral wells zero;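 active means Every replicate reaches about 75%, or at least half do and their mean reaches it too, limit read from the data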;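 further: 0% = cytokine-treated negative control wells and 100% = positive control rescue; higher means more ATP so stronger rescue from cytokine killing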
CSC inhib: cancer stem cell viability inhibitors, primary screen, luminescence | cancer stem cell-like cells viability | inhibition, % at 7.5 µM | 1.1% of 300,000 active | AID 2717, 2010; in the data active means inhibition above about 75%; tested in HMLE shEcad cells
PP5 primary: PP5 phosphatase inhibitors, primary screen, biochemical, fluorescence; Serine/threonine-protein phosphatase 5 (Homo sapiens), P53041; AID 1987, 2009; purified PP5c, OMFP substrate fluorescence; inhibition, % at 6.7 µM; 0.18% of 320,000 active;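 active means inhibition above the campaign's mean inhibition across all tested compounds plus 3 SD, cut at about 9.5% in these data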;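 further: 0% = DMSO only and 100% = 100 µM cantharidin control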
Target sequence (P53041 whole entry, looked up): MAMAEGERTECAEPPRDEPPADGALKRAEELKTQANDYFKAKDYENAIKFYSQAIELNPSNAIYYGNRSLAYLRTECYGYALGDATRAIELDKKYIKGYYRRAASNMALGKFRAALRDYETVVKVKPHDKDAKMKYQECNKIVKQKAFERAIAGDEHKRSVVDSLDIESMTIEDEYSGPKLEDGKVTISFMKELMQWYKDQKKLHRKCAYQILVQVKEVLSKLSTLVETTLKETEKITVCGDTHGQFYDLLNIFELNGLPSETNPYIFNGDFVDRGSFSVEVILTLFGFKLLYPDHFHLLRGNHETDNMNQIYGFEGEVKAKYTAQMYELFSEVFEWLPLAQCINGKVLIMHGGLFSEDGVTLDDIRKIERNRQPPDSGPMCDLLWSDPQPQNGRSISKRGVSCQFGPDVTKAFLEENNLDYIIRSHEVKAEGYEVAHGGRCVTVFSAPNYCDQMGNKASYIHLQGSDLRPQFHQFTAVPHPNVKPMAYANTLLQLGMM
SKKanGAS inh: S. pyogenes SKKanGAS growth inhibitors in kanamycin, primary screen, streptokinase expression inhibitor project, SKKanGAS strain, BacTiter-Glo luminescence | 6 h | inhibition, % at 7.5 µM | 1.3% of 300,000 active;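 active means mean replicate score, as percent of positive control median, at least 50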;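 further: strain carries kanamycin resistance gene driven by streptokinase promoter and grows in 40 µg/ml kanamycin; loss of luminescence reflects streptokinase promoter inhibition or plain growth inhibition; 0% = median of DMSO wells and 100% = positive control at its reference dose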
PP1 inh: PP1-alpha phosphatase inhibitors, primary screen, counter-screen for PP5 inhibitor project, biochemical, fluorescence, OMFP substrate, single point. purified PP1alpha. Serine/threonine-protein phosphatase PP1-alpha catalytic subunit (Homo sapiens), P62136. inhibition, % at 6.7 µM. 0.9% of 320,000 active. AID 2235, 2010;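 active means inhibition above the mean inhibition of all tested compounds plus 3 SD, computed separately for each screening campaign, cut at about 15% in these data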
Active calls of the source: *; ? = inconclusive; · = no result shown; + = active, no number.

SMILES	Beta apoptosis	CSC inhib	PP5 primary	SKKanGAS inh	PP1 inh
COC(=O)[C@@H]1C[C@]2(OC(=O)c3ccccc3)C=CC(=O)C[C@@H]2N1C(=O)OCc1ccccc1	1	76*	2	2	5
COc1ccc(-n2cc(-c3ccccc3)[n+]3c2CCCCC3)cc1	99*	-3	1	5	0
Cc1ccc(C)c(N2CCN(CCN3CCCCC3)CC2)c1	-4	56	0	7	2
Cc1ccc(NC(=O)c2cc(N3C(=O)C=CC3=O)ccc2Cl)cc1C	·	-7	6	-10	8
O=C(Nc1ccc(Cl)c([N+](=O)[O-])c1)Nc1nc2ccccc2s1	6	81*	1	40	-3
Cc1cccc(NC(=S)NNC(=O)c2ccc(Br)o2)c1	-3	·	-1	2	-1
COc1c(O)ccc(/C=C(\C#N)c2nc3ccccc3[nH]2)c1[N+](=O)[O-]	1	5	5	55*	5
CCc1ccc2[nH]c3nc(N/N=C/c4cccc(O)c4)nnc3c2c1	-2	98*	1	-4	15
O=C(NNC1=C(C(=O)C(F)(F)F)CCC1)c1ccc(Cl)cc1	9	82*	1	101*	-4
CCCOc1ccc(C(=O)NNC(=S)NC(=O)c2ccccc2[N+](=O)[O-])cc1	4	10	2	78*	1
Cc1cccc(/C=C2\Sc3ccc(C(=O)N4CCC(C)CC4)cc3N(C)C2=O)c1	8	30	3	76*	4
Cc1oc(-c2ccccc2)nc1Cn1cccc1C1=NC(c2ccccc2)CO1 (stereo not given)	6	37	2	69*	0
O=C(CCC1CCCC1)Nc1cc(C(F)(F)F)ccc1N1CCOCC1	7	7	3	6	17*
Cc1onc(-c2ccccc2)c1C(=O)NC(=S)NNC(=O)c1ccco1	4	5	1	78*	4
COc1ccccc1/C=C1\SC(=S)N(CCC(=O)NCCCn2ccnc2)C1=O	·	100*	1	-4	2
COCCNC(=O)c1c[nH]c2ccc(S(=O)(=O)N3CCc4ccccc43)cc2c1=O	-17	84*	-1	-9	3
NS(=O)(=O)c1ccc(N2N=C(c3ccc(Br)cc3)CC2c2ccc(F)cc2)cc1 (stereo not given)	-1	125*	6	72*	2
C=CCn1c(CNc2ccccc2)nnc1SCC(=O)N/N=C/c1ccc(O)cc1O	0	86*	0	15	2
COc1ccc(/C=N/n2c(C)nc3c([nH]c4ccccc43)c2=O)cc1CN1CCCC(C)(C)C1	26	1	1	70*	-8
O=[N+]([O-])c1ccc(N/N=C/c2cccc(O)c2O)c(S(=O)(=O)N2CCOCC2)c1	13	72	0	5	2
Cc1ccc2nc(-c3cccc(-c4cccc(Cl)c4)c3)c(NCc3ccccc3)n2c1	94*	?	5	31	16*
CCNC(=S)Nc1cccc([N+](=O)[O-])c1	-11	15	1	-5	-7
Cn1c(=O)c(NCCO)c2c3c(cccc31)C(=O)c1ccccc1-2	-7	5	-121	7	-119
Cc1ncc(CO)c(/C=N/Nc2ccc(C(F)(F)F)cn2)c1O	116*	89*	0	1	-2
NS(=O)(=O)c1ccc(CNC(=O)c2cc(-c3ccccn3)nc3ccc(Cl)cc23)cc1	·	-15	-2	-10	13
SMILES	Beta apoptosis	CSC inhib	PP5 primary	SKKanGAS inh	PP1 inh
N#Cc1c(-c2ccccc2)nc(-c2cccnc2)[nH]c1=O	0	-4	1	3	-6
CC(C)c1cccc(C(C)C)c1NC(=O)COC(=O)c1ccc2c(c1)S(=O)(=O)c1ccccc1C2=O	·	-5	2	15	-2
Nc1ccc(S(=O)(=O)N2CCOCCOCCOCCOCCOCC2)cc1	3	-8	3	-2	0
COc1ccc(NC(=O)CSc2nc(O)cc(=O)n2C)cc1	-4	-10	2	12	10
COCCN(C(=O)Cc1cccs1)C(C(=O)NC1CCCC1)c1cc(OC)c(OC)c(OC)c1 (stereo not given)	·	2	4	-2	-1
Cc1ccc(S(=O)(=O)N2CCOC2CNC(=O)C(=O)NCCN(C)C)cc1 (stereo not given)	-7	26	1	3	-7
Cc1ccc(-n2cc(-c3ccccc3)c3c(N4CCOCC4)ncnc32)cc1	·	·	·	2	·
O=C(Nc1ccccn1)c1ccc2c(c1)OCCO2	-1	-7	1	2	4
COc1cccc(-c2sc3ccc(OC)cc3c2-c2ccc(OC)cc2F)c1	7	39	0	·	0

Assay outcomes: PubChem BioAssay, several laboratories
